An excerpt weighted towards active compounds, which were near 3.5% of everything screened.
MITF inh: MITF inhibitors, primary screen, biochemical, AlphaScreen, human. inhibition, % at 2.6 µM. AlphaScreen MITF homodimerization, bead proximity signal. actives 0.91% (n = 650,000); in the data active = inhibition above about 50%
Target sequence (O75030 whole entry, looked up): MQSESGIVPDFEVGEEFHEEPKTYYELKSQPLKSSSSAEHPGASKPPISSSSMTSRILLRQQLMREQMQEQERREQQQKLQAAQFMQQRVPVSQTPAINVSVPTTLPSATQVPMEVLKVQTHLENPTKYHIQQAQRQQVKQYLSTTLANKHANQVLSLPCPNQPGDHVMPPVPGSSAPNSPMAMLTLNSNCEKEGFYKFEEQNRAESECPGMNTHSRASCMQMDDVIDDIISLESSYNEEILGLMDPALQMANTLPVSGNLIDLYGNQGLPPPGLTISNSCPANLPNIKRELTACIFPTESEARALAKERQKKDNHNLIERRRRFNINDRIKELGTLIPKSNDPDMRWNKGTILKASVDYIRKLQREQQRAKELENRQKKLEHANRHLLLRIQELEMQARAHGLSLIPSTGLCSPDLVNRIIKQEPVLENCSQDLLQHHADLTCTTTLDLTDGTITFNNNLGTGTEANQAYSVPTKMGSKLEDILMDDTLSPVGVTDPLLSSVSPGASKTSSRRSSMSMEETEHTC
TEAD-YAP inh: TEAD-YAP interaction inhibition, primary screen, TEAD-YAP interaction inhibitor project, luminescence, HEK-TIYL cells; TEAD-Gal4/YAP UAS-luciferase luminescence; inhibition, % at 9.12 µM; actives 1.4% (n = 640,000); in the data active = inhibition above about 32%
GPR151 ag: activators of human GPR151, primary screen, cell-based, PathHunter beta-arrestin, luminescence. G-protein coupled receptor 151 (Homo sapiens), Q8TDV0. PathHunter beta-arrestin GPR151 cells. activation, % at 11.2 µM. actives 1% (n = 650,000). AID 1508602, 2020; in the data active = activation above about 4.9%
FBW7 activator: FBW7 E3 ligase activators, primary screen, biochemical, AlphaScreen, human | F-box/WD repeat-containing protein 7 (Homo sapiens), Q969H0 | AlphaScreen FBW7–phospho-cyclin E peptide binding, activator screen | normalized activity (activation), % at 26.1 µM | actives 0.13% (n = 650,000); in the data active = normalized activity above about 1.9%;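 note: purified mutant Fbw7 with reduced substrate affinity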
MITF confirm: MITF inhibitors, retest of hits, confirmation, biochemical, AlphaScreen, triplicate | shares compounds with MITF inh | AlphaScreen MITF homodimerization, biotin/His-MITF beads | inhibition, % at 2.6 µM | actives 16% (n = 4,700);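 active = inhibition above a cutoff derived from the DMSO control wells, cut at about 28% in these data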;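 note: inhibitors lower the bead chemiluminescence by keeping MITF from dimerizing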
AlphaScreen intf2: AlphaScreen optical interference compounds, counter-screen for MITF inhibitor project, biochemical, triplicate; shares compounds with MITF inh; LysRS AlphaScreen counterscreen, signal interference; inhibition, % at 2.6 µM; actives 7.6% (n = 4,700); AID 1259376, 2018;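 active = inhibition above a cutoff derived from the DMSO control wells, cut at about 30% in these data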
Each line names hits and unclear results; the compound was inactive in the other large screens (follow-up assays come after a bar, where shown).

COc1cccc(/C=N/NC(=O)c2cc(-c3ccc(C)o3)[nH]n2)c1O	none
CC(C)c1ccc(/C=C2\CC/C(=C\C=N\N(C)C)C2=O)cc1	none
C=CCn1c(N)cc(=O)nc1SCC(=O)Nc1nnc(SCc2ccccc2)s1	none
CCOC(=O)c1c(NC(=O)c2ccc([N+](=O)[O-])cc2)sc(C(N)=O)c1C	none
CN(C)CCCN(CCCN(C)C)CC(c1ccccc1)c1ccccc1	MITF inh 54.6 | MITF confirm inactive | AlphaScreen intf2 inactive
COc1cc(C)ccc1OCCN1CCNCC1	none
COc1cccc(CNC(=O)c2n[nH]c3cc(-c4ccncc4)ccc23)c1	none
COc1ccccc1C(=O)Nc1nc(-c2ccc(C)cc2)c(-c2ccccc2)s1	none
COc1ccc(-n2nc(C(=O)NCC(=O)NCCCN3CCC(C)CC3)c3ccccc3c2=O)cc1OC	none
COCCn1nnnc1CN1CCSCC1	MITF inh 56 | MITF confirm inactive | AlphaScreen intf2 inactive
O=S(=O)(Nc1cccc2cccnc12)c1ccccc1O	MITF inh 60.1, TEAD-YAP inh 72.2 | MITF confirm 87.3 | AlphaScreen intf2 100.6
Cc1ccc(OCCOCCN2CCOCC2)c(C)c1	none
CCCc1nc2ccccc2c(NC(=O)CN2CCCC2)c1CC	MITF inh 81.3 | MITF confirm inactive | AlphaScreen intf2 inactive
Oc1c(CN2CCN(c3cccc(Cl)c3)CC2)cc(COCc2ccccc2)c2cccnc12	none
CCOc1cc(C=C2C(=O)NC(=O)NC2=O)cc(Br)c1O	none
COc1ccc(-n2nc3c(c2NC(=O)c2ccc4c(c2)OCO4)CSC3)cc1	MITF inh 89 | MITF confirm inactive | AlphaScreen intf2 inactive
CC(C)NC(=O)C(=O)N/N=C/c1ccc(OCc2ccccc2Cl)cc1	MITF inh 55 | MITF confirm inactive | AlphaScreen intf2 inactive
Cn1c(C2CCN(Cc3ccccc3)CC2)n[nH]c1=S	none
COc1cccc(NCc2ccc(O)c3ncccc23)c1	MITF inh 56, TEAD-YAP inh 92 | MITF confirm 93 | AlphaScreen intf2 92
Oc1ccc(CCNc2nc(NCc3ccc4c(c3)OCO4)nc3nc[nH]c23)cc1	none
COc1cccc(CN2CCCC(C(=O)NN)C2)c1OC (stereo not drawn)	MITF inh 55 | MITF confirm inactive | AlphaScreen intf2 inactive
CCOc1ccc(C(=O)Nc2ccc(-c3nc4ccc(C)cc4s3)cc2)cc1Br	none
Cc1ccc(C(=O)NN(C)C)o1	MITF inh 91 | MITF confirm inactive | AlphaScreen intf2 inactive
O=C(Nc1ccc(Cl)cc1Cl)c1nn2c(c1Br)NC(c1cccs1)CC2C(F)(F)F (stereo not drawn)	none
CCOC(=O)c1c(N)n(CCCN2CCOCC2)c2nc3ccccc3nc12	MITF inh 55 | MITF confirm inactive | AlphaScreen intf2 inactive
CN(C)C(=O)c1ccc(N2CCC(NCc3cccc(F)c3)CC2)cc1	none
CCCCCc1ccc(-c2ccc(-c3noc(-c4c(-c5ccccc5Cl)noc4C)n3)cc2)nc1	none
O=C(CN1CCCCC1)Nc1c2c(nc3c1CCC3)CCCC2	MITF inh 71 | MITF confirm inactive | AlphaScreen intf2 inactive
COc1cc(CN2CCN(C3CCCC3)C(CCO)C2)cc(Cl)c1O (stereo not drawn)	none
O=C(O)CCNc1cc(N2CCC3(CC2)OCCO3)c2noc3c2c1C(=O)c1ccccc1-3	MITF inh 63
COc1cc(Nc2ncnc3c2cnn3-c2ccc(C)cc2C)cc(OC)c1OC	none
Cc1ccc(C(=O)COC(=O)C(C(C)C)N2C(=O)C3C4C=CC(C4)C3C2=O)cc1[N+](=O)[O-] (stereo not drawn)	MITF inh 82 | MITF confirm inactive | AlphaScreen intf2 inactive
CCOc1ccc(-c2ncccc2O)cc1	none
Cc1cccc(NC2(C(F)(F)F)N=C3SCCN3C2=O)n1 (stereo not drawn)	MITF inh 80 | MITF confirm inactive | AlphaScreen intf2 inactive
Cc1cccc(NC(=O)CNCc2cccnc2)c1C	MITF inh 83 | MITF confirm inactive | AlphaScreen intf2 inactive
O=C(NCCCO)c1ccc(/C=N/O)nc1	none
O=c1c2ccccc2nc(SCc2cc(F)cc3c2OCOC3)n1C1CCCCC1	MITF inh 69 | MITF confirm inactive | AlphaScreen intf2 inactive
CC(C)C(NC(=O)/C(=C\c1ccco1)NC(=O)c1ccc(Br)cc1)C(=O)O (stereo not drawn)	none
CCCc1nc(SCC(=O)NC(C)(C)C)c2ccccc2n1	MITF inh 53 | MITF confirm inactive | AlphaScreen intf2 inactive
COCCn1c(C)cc(C(=O)COC(=O)c2cccnc2SC)c1C	none
CCCNC(=O)c1ccnc(-c2ccc(N3CCN(C)CC3)cc2)c1	none
Cc1cc(OCC(=O)NNC(=O)c2ccc([N+](=O)[O-])cc2)cc(C)c1Cl	none
COC(=O)c1c(NC(=O)CCN2CCN(C)CC2)sc2c1CCC2	MITF inh 90.3 | MITF confirm inactive | AlphaScreen intf2 inactive
O=C(c1cccc(F)c1)N1CCN(Cc2ccccc2Cl)CC1	MITF inh 57 | MITF confirm inactive | AlphaScreen intf2 inactive
O=S(=O)(NCC1CCCN(Cc2ccccn2)C1)c1cccc2cccnc12 (stereo not drawn)	none
COC(=O)c1ccc(/C=C/C(=O)c2ccc(OC)c(OC)c2)cc1	none
C=CCN(CC=C)CCCOc1ccc(C)cc1OC	MITF inh 55 | MITF confirm inactive | AlphaScreen intf2 inactive
CCN1CCN(CCCCOc2ccc(CCC(C)=O)cc2)CC1	MITF inh 66 | MITF confirm inactive | AlphaScreen intf2 inactive
CC(C)c1nc2ccccc2c(=O)n1CC(=O)N1CCOCC1	none
CC1(C)CC(=O)C2=C(C1)N(c1cccc([N+](=O)[O-])c1)C(N)=C(C#N)C2c1ccc2c(c1)OCO2 (stereo not drawn)	none
CCOC(=O)c1cnc(-n2[nH]c3c(c2=O)CCCC3)[nH]c1=O	MITF inh 88 | MITF confirm 47 | AlphaScreen intf2 64
Brc1cccc(C2Nc3cccc4cccc(c34)N2)c1	none
c1ccc(CN2CCC(NCc3ccc(-n4ccnc4)cc3)CC2)cc1	MITF inh 51.5 | MITF confirm inactive | AlphaScreen intf2 inactive
COc1ccc(NC(=O)CN2CCN(CC(=O)Nc3cc(C)ccc3OC)CC2)cc1	none
O=C(c1cccc(F)c1)N1CCN(Cc2cccc3ccccc23)CC1	MITF inh 58 | MITF confirm inactive | AlphaScreen intf2 inactive
Fc1ccc(C2CCN(Cc3cccnc3)CC2)cc1	MITF inh 53 | MITF confirm inactive | AlphaScreen intf2 inactive
COc1ccc(CN2CCCC(C(=O)N3CCCCCC3)C2)cc1 (stereo not drawn)	MITF inh 73 | MITF confirm inactive | AlphaScreen intf2 inactive
OC(CN1CCN(Cc2ccccc2)CC1)CN1c2ccccc2Sc2ccccc21 (stereo not drawn)	MITF inh 56 | MITF confirm inactive | AlphaScreen intf2 inactive
Cc1ccc2c(Cl)c(C(=O)NCc3ccncc3)sc2c1	MITF inh 70 | MITF confirm inactive | AlphaScreen intf2 inactive
CN(c1ccccc1)S(=O)(=O)c1ccc(/C(O)=C(\C#N)c2nc3ccccc3n2C)cc1	MITF inh 62 | MITF confirm inactive | AlphaScreen intf2 inactive
COCCNCC(=O)Nc1nc(C)cs1	MITF inh 70 | MITF confirm inactive | AlphaScreen intf2 inactive

Source: PubChem
